Consider 19 molecules from PubChem BioAssay (EPA / NIEHS).

The target of experiment [1] is rat Mineralocorticoid Receptor (MR), Nr3c2 (gene 25672) (UniProt P22199). As to the kind of experiment: NVS_NR_rMR: NovaScreen (NVS) Nuclear Receptor Binding Assay for rat Mineralocorticoid Receptor (MR) (AID 2283355). In short, it runs like this: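 Cell-free radioligand binding to MR in adrenalectomized rat brain supernatant, scintillation counted 24 h after dosing. Loss of signal versus DMSO baseline marks displacement. Primary screen in duplicate at 25 uM; actives retested as concentration series.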

Experiment [2] deals with Estrogen receptor beta (Homo sapiens) (UniProt Q92731). Put plainly: OT_ER_ERbERb_0480: Odyssey Thera (OT) 8-hour HEK293T Protein-Complementation Assay for Estrogen Receptor-beta/-beta Homodimer (AID 2283357).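 Note: active means signal gain over DMSO baseline.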 In short, it runs like this:
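Readout: increase in mean fluorescence intensity (nucleus for agonists; nucleus plus cytoplasm for antagonists) relative to DMSO, from a reporter-fragment complementation of human ER-beta LBD homodimer in HEK293T cells dosed 8 hours.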

Experiment [3] concerns the target human Adenosine Transporter (Adot), SLC29A1 (gene 2030) (UniProt Q99808). Put plainly: NVS_TR_hAdoT: NovaScreen (NVS) Transporter Assay for human Adenosine Transporter (Adot) (AID 2283368). The gist of the method: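 U937-derived membranes, cell-free radioligand binding, filter scintillation 1 h after dosing. 25 uM duplicate screen; hits (e.g. 30% inhibition) run in concentration-response up to 50 uM; loss of signal versus DMSO.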

The target in experiment [4] is Peroxisome proliferator-activated receptor gamma (Homo sapiens) (UniProt P37231). As to the kind of experiment: NVS_NR_hPPARg: NovaScreen (NVS) Nuclear Receptor Binding Assay for human Peroxisome Proliferator-activated Receptor gamma (PPARg) (AID 2283370). In short, it runs like this: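 Cell-free binding to extracted PPARg protein, read by fluorescence polarization 2 h after dosing; loss of signal relative to DMSO baseline marks displacement. Primary screen in duplicate at 25 uM, actives retested in concentration series.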

Experiment [5] has as its target Estrogen receptor (Homo sapiens) + Estrogen receptor beta (Homo sapiens) (UniProt P03372+Q92731). Put plainly: OT_ER_ERaERb_1440: Odyssey Thera (OT) 24-hour HEK293T Protein-Complementation Assay for Estrogen Receptor-alpha/-beta Homodimer (AID 2283356).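 Note: heteromer of ER alpha and ER beta binding domains; hits raise reporter fluorescence and both agonists and antagonists give an increase.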 In short, it runs like this:
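HEK293T cells stably expressing a PCA pair of ERα LBD (aa 310-547) and ERβ LBD (aa 263-489) were dosed for 24 h. Fluorescence intensity increase versus DMSO vehicle was fitted as gain-of-signal.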

Experiment [6] concerns the target PGR (gene 5241) (UniProt P06401). As to the kind of experiment: NVS_NR_hPR: NovaScreen (NVS) Nuclear Receptor Binding Assay for human Progestron Receptor (PR) (AID 2283360).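 Note: active means loss of bound radioligand signal versus DMSO baseline.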 In short, it runs like this: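 T47D-derived receptor preparation, cell-free, with tritiated or iodinated radioligand displacement measured by scintillation 18 h post-dosing. Single 25 uM duplicate screen, then concentration series; signal loss relative to DMSO.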

Experiment [7] deals with guinea pig Sigma Receptor, Non-selective Binding, SIGMAR1 (gene 100135589) (UniProt Q60492). As to the kind of experiment: NVS_OR_gSIGMA_NonSelective: NovaScreen (NVS) Nuclear Receptor Binding Assay for guinea pig Sigma Receptor, Non-selective Binding (AID 2283367). The gist of the method:
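Guinea pig brain membranes, cell-free radioligand binding; read 1 h after dosing by filter-based scintillation counting. Loss of signal vs DMSO baseline taken as displacement. Primary screen single concentration 25 uM in duplicate; actives retested in concentration series.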

Experiment [8] concerns the target mouse Estrogen Receptor alpha (Era), Esr1 (gene 13982) (UniProt P19785). As to the kind of experiment: NVS_NR_mERa: NovaScreen (NVS) Nuclear Receptor Binding Assay for mouse Estrogen Receptor alpha (Era) (AID 2283378).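 Note: hit means loss of bound radioligand signal relative to DMSO.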 The gist of the method: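 Cell-free radioligand binding with extracted mouse Era protein; competitive displacement of radiolabelled ligand, read by filter-based scintillation counting 18 hours after dosing. Loss of signal versus DMSO baseline taken as binding; single screening concentration 25 uM, actives followed in concentration series.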

The target of experiment [9] is human Peroxisome Proliferator-activated Receptor alpha (PPARa), PPARA (gene 5465) (UniProt Q07869). As to the kind of experiment: NVS_NR_hPPARa: NovaScreen (NVS) Nuclear Receptor Binding Assay for human Peroxisome Proliferator-activated Receptor alpha (PPARa) (AID 2283359).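 Note: activity means loss of TR-FRET signal versus DMSO baseline.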 The gist of the method: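 Cell-free binding assay with extracted human protein, read by TR-FRET 1 h after chemical dosing. Loss of signal relative to DMSO baseline indicates binding. Primary screen used duplicate single concentration (25 uM); actives followed up in concentration series.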

Experiment [10] has as its target Retinoic acid receptor alpha (Homo sapiens) (UniProt P10276). As to the kind of experiment: NVS_NR_hRARa_Agonist: NovaScreen (NVS) Nuclear Receptor Binding Assay for human Retinoic Acid Alpha Receptor Agonism (RAR) (AID 2283361). The gist of the method: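 Cell-free TR-FRET binding read-out with extracted human RARα protein, read 2 h after compound addition. Gain of signal scored against DMSO baseline. Primary screen at a single 25 uM in duplicate; actives then retested in concentration series.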

The target in experiment [11] is human Thyroid Receptor Alpha (TRa), THRA (gene 7067) (UniProt P10827). Put plainly: NVS_NR_hTRa_Antagonist: NovaScreen (NVS) Nuclear Receptor Binding Assay for human Thyroid Receptor Alpha Antagonism (TRa) (AID 2283362). In short, it runs like this:
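Cell-free binding assay on extracted receptor protein, read 1 h after chemical dosing by AlphaLISA chemiluminescence; loss of signal relative to DMSO baseline marks antagonism. Primary screen ran in duplicate at 25 uM, with concentration series for actives.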

The target of experiment [12] is Retinoic acid receptor alpha (Homo sapiens) (UniProt P10276). As to the kind of experiment: NVS_NR_hRAR_Antagonist: NovaScreen (NVS) Nuclear Receptor Binding Assay for human Retinoic Acid Alpha Receptor Antagonism (RAR) (AID 2283358). In short, it runs like this: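 Cell-free TR-FRET binding assay on extracted receptor protein, run in antagonist mode; signal read 2 hours after chemical dosing. Loss of signal was fitted relative to DMSO baseline. Screened at 25 uM in duplicate, actives followed up in concentration series.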

In experiment [13] the test system is guinea pig Dopamine Transporter (DAT), gene 100714898. As to the kind of experiment: NVS_TR_gDAT: NovaScreen (NVS) Transporter Assay for guinea pig Dopamine Transporter (DAT) (AID 2283369).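 Note: active compounds lower bound radioligand signal relative to DMSO.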 The gist of the method:
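Guinea pig striatal membranes; radioligand displacement measured by filter-based scintillation counting 2 h after dosing. Initial duplicate screen at 25 uM, then concentration-response up to 50 uM for hits; loss of signal versus DMSO baseline.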

For experiment [14], the target named is human Dopamine Transporter (DAT), SLC6A3 (gene 6531) (UniProt Q01959). Put plainly: NVS_TR_hDAT: NovaScreen (NVS) Transporter Assay for human Dopamine Transporter (DAT) (AID 2283374).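 Note: activity means loss of bound radioligand signal relative to DMSO.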 In short, it runs like this:
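Cell-free radioligand binding to extracted human DAT protein, read 1 h after dosing by filter-based scintillation counting. Loss of specific binding scored against DMSO baseline; primary screen in duplicate at 25 uM, actives then run in concentration series.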

Experiment [15] addresses Glucocorticoid receptor (Homo sapiens) (UniProt P04150). Put plainly: NVS_NR_hGR: NovaScreen (NVS) Nuclear Receptor Binding Assay for human Glucocorticoid Receptor (GR) (AID 2283363). In short, it runs like this: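 Cell-free radioligand binding with extracted receptor protein, read by filter-based scintillation counting 16 hours after dosing. Loss of specific signal versus DMSO baseline was scored. Primary screen ran in duplicate at 25 uM; actives were followed up in concentration series.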

Structures are written as SMILES. Records with an inconclusive call do not appear. The source made the active and inactive calls. Rule for the calls: active = hit-call score of the fitted dose curve at least 0.9, where 1 is the maximum; inconclusive = response in the unintended direction; inactive = score below 0.9.

Sequence of human Dopamine Transporter (DAT), SLC6A3 (gene 6531) (Q01959 whole entry, looked up): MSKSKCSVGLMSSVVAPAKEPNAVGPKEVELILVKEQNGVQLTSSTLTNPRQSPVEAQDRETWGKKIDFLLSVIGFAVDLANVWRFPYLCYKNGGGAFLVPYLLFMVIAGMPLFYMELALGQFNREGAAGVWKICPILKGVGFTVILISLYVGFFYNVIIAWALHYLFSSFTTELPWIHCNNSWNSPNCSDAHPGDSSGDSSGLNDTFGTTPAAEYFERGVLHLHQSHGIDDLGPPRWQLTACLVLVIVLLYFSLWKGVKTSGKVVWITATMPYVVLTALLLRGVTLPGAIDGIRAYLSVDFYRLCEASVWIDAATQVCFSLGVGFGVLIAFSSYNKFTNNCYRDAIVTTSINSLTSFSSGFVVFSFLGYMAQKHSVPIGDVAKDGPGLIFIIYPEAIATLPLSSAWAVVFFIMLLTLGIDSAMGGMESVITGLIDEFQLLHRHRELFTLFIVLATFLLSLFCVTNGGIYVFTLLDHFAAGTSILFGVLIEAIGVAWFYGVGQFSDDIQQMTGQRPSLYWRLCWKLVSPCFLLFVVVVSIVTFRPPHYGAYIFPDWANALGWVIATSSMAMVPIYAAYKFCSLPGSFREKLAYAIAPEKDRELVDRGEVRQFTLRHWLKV
Sequence of PGR (gene 5241) (P06401 whole entry, looked up): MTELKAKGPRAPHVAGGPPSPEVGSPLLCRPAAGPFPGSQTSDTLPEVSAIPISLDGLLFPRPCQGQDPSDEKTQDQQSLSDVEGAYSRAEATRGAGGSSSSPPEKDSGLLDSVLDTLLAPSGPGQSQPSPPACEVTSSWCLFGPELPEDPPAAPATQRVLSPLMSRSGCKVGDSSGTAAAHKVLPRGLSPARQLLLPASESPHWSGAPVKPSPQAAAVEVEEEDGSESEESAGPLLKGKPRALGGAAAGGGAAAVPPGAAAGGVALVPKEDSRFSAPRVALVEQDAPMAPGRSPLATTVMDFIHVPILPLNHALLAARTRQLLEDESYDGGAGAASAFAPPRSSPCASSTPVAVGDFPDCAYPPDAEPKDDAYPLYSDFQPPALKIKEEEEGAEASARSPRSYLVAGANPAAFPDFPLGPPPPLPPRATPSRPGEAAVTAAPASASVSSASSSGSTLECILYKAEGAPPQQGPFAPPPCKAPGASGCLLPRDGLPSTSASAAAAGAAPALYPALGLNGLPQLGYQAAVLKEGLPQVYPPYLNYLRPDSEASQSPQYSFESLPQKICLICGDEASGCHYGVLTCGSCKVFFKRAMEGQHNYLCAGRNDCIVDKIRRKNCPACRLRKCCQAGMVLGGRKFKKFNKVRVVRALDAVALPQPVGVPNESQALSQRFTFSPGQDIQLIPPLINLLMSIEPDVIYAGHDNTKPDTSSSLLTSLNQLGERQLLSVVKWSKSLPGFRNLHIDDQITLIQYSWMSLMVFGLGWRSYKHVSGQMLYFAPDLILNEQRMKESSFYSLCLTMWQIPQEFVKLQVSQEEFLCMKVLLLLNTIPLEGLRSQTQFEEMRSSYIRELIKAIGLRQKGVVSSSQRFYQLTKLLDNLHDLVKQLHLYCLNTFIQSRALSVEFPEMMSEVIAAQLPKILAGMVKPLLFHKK
Sequence of Estrogen receptor (Homo sapiens) + Estrogen receptor beta (Homo sapiens) (P03372 whole entry, looked up, the tested form may be a part): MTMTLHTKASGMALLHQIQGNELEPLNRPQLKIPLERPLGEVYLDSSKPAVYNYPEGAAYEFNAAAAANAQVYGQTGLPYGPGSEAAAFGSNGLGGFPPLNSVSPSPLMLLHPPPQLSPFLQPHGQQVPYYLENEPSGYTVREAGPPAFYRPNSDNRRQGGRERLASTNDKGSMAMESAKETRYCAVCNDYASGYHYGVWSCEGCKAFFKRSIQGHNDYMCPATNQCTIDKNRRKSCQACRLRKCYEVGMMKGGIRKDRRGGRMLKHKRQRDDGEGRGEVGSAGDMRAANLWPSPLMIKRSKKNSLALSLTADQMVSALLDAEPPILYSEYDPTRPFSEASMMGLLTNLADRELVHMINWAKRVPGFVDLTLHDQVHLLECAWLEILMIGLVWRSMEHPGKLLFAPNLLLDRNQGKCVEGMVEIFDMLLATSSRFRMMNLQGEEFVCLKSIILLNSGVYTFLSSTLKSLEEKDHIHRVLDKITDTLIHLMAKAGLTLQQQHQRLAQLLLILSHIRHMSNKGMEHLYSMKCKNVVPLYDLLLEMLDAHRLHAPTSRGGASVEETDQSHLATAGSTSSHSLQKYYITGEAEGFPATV
Sequence of Estrogen receptor (Homo sapiens) + Estrogen receptor beta (Homo sapiens) (Q92731 whole entry, looked up, the tested form may be a part): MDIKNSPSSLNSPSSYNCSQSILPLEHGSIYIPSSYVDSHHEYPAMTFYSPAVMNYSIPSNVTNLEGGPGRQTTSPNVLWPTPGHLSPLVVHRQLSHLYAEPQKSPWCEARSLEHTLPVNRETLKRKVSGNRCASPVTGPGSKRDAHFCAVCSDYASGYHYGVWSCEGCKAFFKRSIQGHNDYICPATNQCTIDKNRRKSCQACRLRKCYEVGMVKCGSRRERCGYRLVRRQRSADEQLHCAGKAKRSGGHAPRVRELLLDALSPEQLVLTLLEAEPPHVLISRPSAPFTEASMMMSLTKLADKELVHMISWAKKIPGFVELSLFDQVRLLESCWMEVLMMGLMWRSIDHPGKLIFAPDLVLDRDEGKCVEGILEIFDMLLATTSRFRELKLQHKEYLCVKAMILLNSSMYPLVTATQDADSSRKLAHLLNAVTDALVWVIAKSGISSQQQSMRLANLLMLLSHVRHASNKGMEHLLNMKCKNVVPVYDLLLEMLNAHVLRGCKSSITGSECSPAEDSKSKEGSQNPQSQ
Sequence of Estrogen receptor beta (Homo sapiens) (Q92731 whole entry, looked up, the tested form may be a part): as above
Sequence of human Peroxisome Proliferator-activated Receptor alpha (PPARa), PPARA (gene 5465) (Q07869 whole entry, looked up): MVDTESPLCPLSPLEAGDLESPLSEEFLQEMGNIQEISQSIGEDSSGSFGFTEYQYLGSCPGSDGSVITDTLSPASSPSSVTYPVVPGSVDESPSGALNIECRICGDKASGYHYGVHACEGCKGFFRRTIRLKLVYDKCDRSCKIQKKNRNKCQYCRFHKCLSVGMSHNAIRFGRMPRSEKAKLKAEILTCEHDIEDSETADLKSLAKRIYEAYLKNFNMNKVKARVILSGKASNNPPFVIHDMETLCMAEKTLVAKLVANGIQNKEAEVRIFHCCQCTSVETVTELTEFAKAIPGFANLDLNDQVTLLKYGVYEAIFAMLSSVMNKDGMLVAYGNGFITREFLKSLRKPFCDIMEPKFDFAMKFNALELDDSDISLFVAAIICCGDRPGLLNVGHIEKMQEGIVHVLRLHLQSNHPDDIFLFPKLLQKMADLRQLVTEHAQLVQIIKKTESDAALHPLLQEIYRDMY
Sequence of Peroxisome proliferator-activated receptor gamma (Homo sapiens) (P37231 whole entry, looked up): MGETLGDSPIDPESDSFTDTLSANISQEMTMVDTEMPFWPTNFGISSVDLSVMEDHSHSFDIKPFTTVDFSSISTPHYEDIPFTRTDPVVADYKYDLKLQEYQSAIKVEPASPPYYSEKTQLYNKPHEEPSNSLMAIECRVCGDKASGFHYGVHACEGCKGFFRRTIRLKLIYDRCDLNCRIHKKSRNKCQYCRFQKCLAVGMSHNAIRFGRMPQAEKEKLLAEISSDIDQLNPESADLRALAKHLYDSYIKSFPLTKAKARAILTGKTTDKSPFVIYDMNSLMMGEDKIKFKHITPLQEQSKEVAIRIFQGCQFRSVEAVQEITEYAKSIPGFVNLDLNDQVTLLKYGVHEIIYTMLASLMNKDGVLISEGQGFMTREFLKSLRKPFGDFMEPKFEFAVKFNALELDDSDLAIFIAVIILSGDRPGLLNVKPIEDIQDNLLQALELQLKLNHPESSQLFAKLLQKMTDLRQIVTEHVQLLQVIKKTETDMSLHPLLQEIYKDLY
Sequence of Retinoic acid receptor alpha (Homo sapiens) (P10276 whole entry, looked up): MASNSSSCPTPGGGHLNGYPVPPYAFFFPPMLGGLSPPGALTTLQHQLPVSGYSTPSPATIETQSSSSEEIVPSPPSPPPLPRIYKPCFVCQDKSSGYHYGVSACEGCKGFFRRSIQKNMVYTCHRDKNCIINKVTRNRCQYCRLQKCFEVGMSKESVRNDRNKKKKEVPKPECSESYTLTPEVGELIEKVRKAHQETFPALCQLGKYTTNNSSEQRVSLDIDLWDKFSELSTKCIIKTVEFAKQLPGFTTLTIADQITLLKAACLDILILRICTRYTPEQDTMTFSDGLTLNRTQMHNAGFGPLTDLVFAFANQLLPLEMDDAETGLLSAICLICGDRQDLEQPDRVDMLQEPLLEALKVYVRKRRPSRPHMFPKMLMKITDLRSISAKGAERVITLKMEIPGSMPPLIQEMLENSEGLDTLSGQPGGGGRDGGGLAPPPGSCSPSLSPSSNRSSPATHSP
Sequence of guinea pig Sigma Receptor, Non-selective Binding, SIGMAR1 (gene 100135589) (Q60492 whole entry, looked up): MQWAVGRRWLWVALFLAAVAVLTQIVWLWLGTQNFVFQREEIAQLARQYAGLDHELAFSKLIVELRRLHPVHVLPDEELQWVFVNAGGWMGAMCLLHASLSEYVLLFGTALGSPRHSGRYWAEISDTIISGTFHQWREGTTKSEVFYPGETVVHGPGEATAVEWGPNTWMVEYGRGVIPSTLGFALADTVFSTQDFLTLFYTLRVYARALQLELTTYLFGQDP

As a reminder, the AC50 is the concentration at which the activity in the assay is half-maximal. For `C[C@]12C=CC(=O)C=C1CC[C@@H]1[C@@H]2C(=O)C[C@@]2(C)[C@H]1CC[C@]2(O)C(=O)CO`, the results for the AC50 in experiment [1] and in experiment [3] were 0.178 µM (active) and 14.1 µM (active), respectively. Besides, the result in experiment [2] and in experiment [4] was inactive.
For the molecule `CCCCCCC(=O)OCC`, the outcome in experiment [5], in [2], in experiment [6], in experiment [7] and in experiment [8] was inactive.
In the case of `NCC1(Cc2noc(=O)[nH]2)CCCCC1`, the outcome in experiment [5] and in experiment [2] was inactive.
For `c1cc(-c2ccncc2)ccn1`, the outcome in [5], in experiment [2], in experiment [6] and in experiment [3] was inactive.
With `CCCCOC(=O)CCCCCCCCC(=O)OCCCC`, the outcome in experiment [5], in [2], in experiment [9], in experiment [10] and in [11] was inactive.
Consider `CCc1c(C(=O)NN2CCCCC2)nn(-c2ccc(Cl)cc2Cl)c1-c1ccc(Br)cc1`, for which the result in experiment [5], in experiment [2], in experiment [12] and in experiment [13] was inactive. Also, the AC50 in experiment [14] is 6.88 µM (active).
On to `O=c1[nH]cc(F)c(=O)[nH]1`, for which the molecule was called inactive in [1], in experiment [5] and in experiment [2].
Consider `CCOC(=O)C(C)(C)Oc1ccc(Cl)cc1`, for which the result in experiment [5], in experiment [2], in experiment [6], in experiment [11], in [15] and in experiment [4] was inactive. Further, the call in experiment [14] was inactive.
As for `CCCCCCOCCO`, the result in experiment [5] was inactive.
On to `CCCCCCCCCCO`, for which the outcome in [5], in experiment [2] and in experiment [9] was inactive.
For the molecule `O=C(O)CCCCC(=O)O`, the outcome in [5] and in [2] was inactive.
As to `CCCCCCCC=O`, the result in experiment [5], in [2], in [9] and in experiment [6] was inactive.
Regarding `Clc1cc(Cl)c(Cl)cc1Cl`, the outcome in experiment [5] and in [2] was inactive.
Take `Cc1ccc(N(C)C)cc1`: the outcome in experiment [5] was inactive.
For the molecule `Cc1ccc(C)c(C)c1`, the result in experiment [5] and in [2] was inactive.
For `COCCOCCOC`, the result in experiment [5] and in experiment [2] was inactive.
On to `CC(=O)Oc1ccccc1C(=O)O`, for which the result in experiment [5] and in [2] was inactive.
In the case of `C1CCC(SSC2CCCCC2)CC1`, the outcome in experiment [5] was inactive. In addition, in [2], the concentration at half-maximal activity (AC50) was 34.1 µM (active).
For the molecule `COC(=O)c1ccc(O)cc1`, the figures for the AC50 in experiment [5] and in experiment [2] were 74.6 µM (active) and 63.3 µM (active), respectively. Also, the outcome in experiment [6], in experiment [14] and in [8] was inactive.
